The target in assay [1] is Myc proto-oncogene protein (Homo sapiens) (UniProt P01106). As to the kind of experiment: ATG_Myc_CIS: Attagene CIS-FACTORIAL HepG2 Assay for human Myelocytomatosis (Myc) Proto-Oncogene Transcription Factor (AID 2282990). The note with it: HepG2, Attagene cis-reporter transcription factor activity; actives raise or lower the signal. A digest of the protocol: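 HepG2, transient MRTU transfection (cis promoters, endogenous TFs); 24 h dosing; TriZol RNA → oligo(dT) RT → PCR → 6-FAM primer extension → HpaI cut → CE. Bidirectional fit vs DMSO.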
Chain of Myc proto-oncogene protein (Homo sapiens) (P01106 whole entry, looked up): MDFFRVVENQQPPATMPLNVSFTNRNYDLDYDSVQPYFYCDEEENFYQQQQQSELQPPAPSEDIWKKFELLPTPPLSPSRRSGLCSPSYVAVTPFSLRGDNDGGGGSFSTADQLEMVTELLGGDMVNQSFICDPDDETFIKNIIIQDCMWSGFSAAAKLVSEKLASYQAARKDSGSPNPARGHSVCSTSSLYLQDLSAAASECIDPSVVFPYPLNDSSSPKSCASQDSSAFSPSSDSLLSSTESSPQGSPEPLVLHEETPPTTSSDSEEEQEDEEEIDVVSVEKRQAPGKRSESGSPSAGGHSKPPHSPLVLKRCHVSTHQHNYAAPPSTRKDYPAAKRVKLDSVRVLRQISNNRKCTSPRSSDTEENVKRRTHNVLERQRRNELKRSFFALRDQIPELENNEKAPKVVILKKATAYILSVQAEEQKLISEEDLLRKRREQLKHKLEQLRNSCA

Assay [2] is described as follows: ATG_NF_kB_CIS: Attagene CIS-FACTORIAL HepG2 Assay for human Nuclear Factor Kappa B (NF-kB) (AID 2282991). The conditions noted are these: HepG2 Attagene cis-factorial NF-kB reporter mRNA; actives raise or lower the signal. Summed up:
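Fluorescence of labelled RT-PCR products separated by capillary electrophoresis gives reporter mRNA levels from transfected HepG2 cells exposed 24 h; values are fitted in both directions relative to DMSO.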

Assay [3] can be described thus: ATG_NRF2_ARE_CIS: Attagene CIS-FACTORIAL HepG2 Assay for human Nuclear Factor Erythroid 2 Related Factor 2 (NFR2) response to Antioxidant Response Elements (ARE) (AID 2282992). The note with it: HepG2 Attagene ARE/NRF2 reporter, transcription factor activity; actives raise or lower the signal. A digest of the protocol: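 Multiplexed reporter mRNA profiling in HepG2 after a 24 h chemical exposure. Curves fitted in both directions relative to DMSO negative control.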

The nature of assay [4]: ATG_Oct_MLP_CIS: Attagene CIS-FACTORIAL HepG2 Assay for human Octamer-Binding Transcription Factor (Oct) (AID 2282993). The conditions noted are these: HepG2 Attagene cis-factorial Oct reporter, mRNA; actives raise or lower the signal. A digest of the protocol: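 Cells of the HepG2 line express promoter-controlled reporter sequences whose mRNA levels, after 24 h treatment, are measured by RT-PCR and capillary electrophoresis. Increases and decreases are scored relative to DMSO.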

Assay [5] has as its target Cellular tumor antigen p53 (Homo sapiens) (UniProt P04637). Nature of the assay: ATG_p53_CIS: Attagene CIS-FACTORIAL HepG2 Assay for human p53 Transcription Factor (AID 2282994). The note with it: HepG2 p53 cis-element reporter, Attagene mRNA; actives raise or lower the signal. A digest of the protocol:
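Multiplexed reporter mRNA assay in human HepG2 liver cells; cis-regulated units report endogenous factor activity. Values come from bidirectional curve fitting against DMSO negative control after 24 h treatment.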

Assay [6] in a line: BSK_3C_TissueFactor: BioMAP Diversity Plus: 3C Assay for Tissue Factor Biomarker Activity (AID 2282997). The note with it: BioMAP 3C HUVEC, tissue factor biomarker readout; actives raise or lower the signal. A digest of the protocol:
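ELISA read-out of Tissue Factor levels on human umbilical vein endothelium collected 24 h after chemical dosing. Gain or loss of signal was fitted relative to DMSO.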

Assay [7] is described as follows: BSK_3C_uPAR: BioMAP Diversity Plus: 3C Assay for Urokinase-type plasminogen activator receptor (uPAR) Biomarker Activity (AID 2282998). The conditions noted are these: BioMAP 3C HUVEC, uPAR biomarker ELISA; actives raise or lower the signal. Summed up: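 Endothelial primary cells of human umbilical vein origin received test chemical; 24 h later uPAR was assayed by ELISA. Fitting was bidirectional, DMSO as negative control.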
For orientation: An ELISA detects its analyte on a solid surface through an enzyme-linked reagent.

Assay [8] in a line: BSK_3C_VCAM1: BioMAP Diversity Plus: 3C Assay for Vascular cell adhesion molecule 1 (VCAM1) Biomarker Activity (AID 2282999). The note with it: BioMAP 3C HUVEC, VCAM1 ELISA, cytokine-stimulated; actives raise or lower the signal. Summed up: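 Endothelial cells from human umbilical vein are treated with test chemical. At 24 h, VCAM-1 is measured by ELISA, and responses in either direction are fitted relative to DMSO.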

A short description of assay [9]: BSK_4H_Eotaxin3: BioMAP Diversity Plus: 4H Assay for Eotaxin 3 Biomarker Activity (AID 2283000). The note with it: primary human endothelial cells (HUVEC); actives raise or lower the signal. Summed up:
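Chemicals were added to human umbilical vein endothelium cultures, and Eotaxin-3 was quantified by ELISA at 24 h. Values were derived by bidirectional fitting with DMSO serving as negative control and activity baseline.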

The target in assay [10] is human Peroxisome Proliferator-activated Receptor delta (PPARd), PPARD (gene 5467) (UniProt Q03181). Nature of the assay: ATG_PPARd_TRANS: Attagene TRANS-FACTORIAL HepG2 Assay for human Peroxisome Proliferator-activated Receptor delta (PPARd) (AID 2283002; active means hit-call score of the fitted dose curve at least 0.9, where 1 is the maximum). A digest of the protocol: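 Transient HepG2 transfection (multiple GAL4-UAS RTUs, chimeric receptor-Gal4); 24 h dosing; total RNA → oligo(dT) RT → PCR → 6-FAM primer extension → HpaI cut → CE. Positive direction vs DMSO.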
Chain of human Peroxisome Proliferator-activated Receptor delta (PPARd), PPARD (gene 5467) (Q03181 whole entry, looked up, the tested form may be a part): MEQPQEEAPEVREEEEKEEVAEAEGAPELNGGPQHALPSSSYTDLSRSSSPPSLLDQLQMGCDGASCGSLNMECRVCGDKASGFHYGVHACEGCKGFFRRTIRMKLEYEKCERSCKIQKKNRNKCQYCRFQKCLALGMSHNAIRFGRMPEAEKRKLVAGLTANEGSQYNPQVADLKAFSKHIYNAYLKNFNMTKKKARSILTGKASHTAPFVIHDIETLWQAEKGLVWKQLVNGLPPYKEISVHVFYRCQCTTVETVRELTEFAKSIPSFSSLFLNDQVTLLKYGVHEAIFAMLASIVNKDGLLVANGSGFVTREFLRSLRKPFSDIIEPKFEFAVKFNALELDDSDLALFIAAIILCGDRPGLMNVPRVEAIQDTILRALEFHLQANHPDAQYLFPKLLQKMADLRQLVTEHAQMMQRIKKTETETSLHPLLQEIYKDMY

Read-out in assay [11]: Intercellular Adhesion Molecule 1 (ICAM1), ICAM1 (gene 3383)
Nature of the assay: BSK_3C_ICAM1: BioMAP Diversity Plus: 3C Assay for Intercellular Adhesion Molecule 1 (ICAM1) Biomarker Activity (AID 2283003). The note with it: primary human endothelial cells (HUVEC); actives raise or lower the signal. Summed up:
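Primary human umbilical vein endothelial cells in the BioMAP 3C system were exposed to chemicals for 24 h, then ICAM-1 was quantified by ELISA. Activity was fitted bidirectionally against the DMSO negative control baseline.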

Assay [12] has as its target Retinoic acid receptor alpha (Homo sapiens) (UniProt P10276). As to the kind of experiment: ATG_RARa_TRANS: Attagene TRANS-FACTORIAL HepG2 Assay for human Retinoic Acid Receptor alpha (RARa) (AID 2283005; active means hit-call score of the fitted dose curve at least 0.9, where 1 is the maximum). Summed up: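 Reporter transcripts, measured by RT-PCR with fluorescent labeling and capillary electrophoresis after 24 h dosing, reflect activity of an exogenous human RARa–GAL4 fusion in transiently transfected HepG2. Fitted for increase relative to DMSO.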

The nature of assay [13]: BSK_3C_Proliferation: Cell Proliferation Assessment in the BioMAP Diversity Plus: 3C Assay (AID 2283006).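 Further: potency may reflect either rise or fall in cell number versus DMSO.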 The conditions noted are these: primary human endothelial cells (HUVEC). Summed up:
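Human umbilical vein endothelial cells were grown sub-confluent and exposed to chemical for 48 h, then fixed with 10% TCA and stained with 0.1% sulforhodamine B; absorbance at 560 nm gave relative cell number, fitted bidirectionally against DMSO baseline.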

Assay [14] deals with Peroxisome proliferator-activated receptor gamma (Homo sapiens) (UniProt P37231). As to the kind of experiment: ATG_PPARg_TRANS: Attagene TRANS-FACTORIAL HepG2 Assay for human Peroxisome Proliferator-activated Receptor-gamma (PPARg) (AID 2283007; active means hit-call score of the fitted dose curve at least 0.9, where 1 is the maximum). Summed up: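 Twenty-four hours after chemical dosing of transiently transfected HepG2 cells, isolated RNA was converted to cDNA, reporter sequences amplified and 6-FAM-labelled, then HpaI-digested and analysed by capillary electrophoresis. Signal increase against DMSO was fitted.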
Chain of Peroxisome proliferator-activated receptor gamma (Homo sapiens) (P37231 whole entry, looked up): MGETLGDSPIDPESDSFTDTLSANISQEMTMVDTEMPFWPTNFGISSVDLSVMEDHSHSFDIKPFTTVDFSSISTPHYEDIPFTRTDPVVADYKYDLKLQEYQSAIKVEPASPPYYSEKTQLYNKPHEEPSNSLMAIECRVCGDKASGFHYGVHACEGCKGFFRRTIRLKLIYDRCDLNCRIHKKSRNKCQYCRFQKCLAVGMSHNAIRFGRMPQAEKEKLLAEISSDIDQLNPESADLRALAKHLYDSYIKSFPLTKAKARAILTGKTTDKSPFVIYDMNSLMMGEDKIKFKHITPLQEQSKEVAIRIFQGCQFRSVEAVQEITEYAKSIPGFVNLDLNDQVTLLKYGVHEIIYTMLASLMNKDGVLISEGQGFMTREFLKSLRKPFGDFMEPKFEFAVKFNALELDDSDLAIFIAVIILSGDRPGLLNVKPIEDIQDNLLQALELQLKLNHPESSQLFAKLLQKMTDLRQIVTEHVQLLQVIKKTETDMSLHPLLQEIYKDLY

Assay [15] has as its target Nuclear receptor subfamily 1 group I member 2 (Homo sapiens) (UniProt O75469). Nature of the assay: ATG_PXR_TRANS: Attagene TRANS-FACTORIAL HepG2 Assay for human Pregnane X Receptor (PXR) (AID 2283008; active means hit-call score of the fitted dose curve at least 0.9, where 1 is the maximum). A digest of the protocol:
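Measures mRNA induction of a GAL4-UAS-driven reporter in human HepG2 cells transiently expressing PXR fused to Gal4, following 24 h treatment. DMSO served as negative control and baseline.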

In assay [16] the target is human Retinoic Acid Receptor gamma (RARg), RARG (gene 5916) (UniProt P13631). Nature of the assay: ATG_RARg_TRANS: Attagene TRANS-FACTORIAL HepG2 Assay for human Retinoic Acid Receptor gamma (RARg) (AID 2283009; active means hit-call score of the fitted dose curve at least 0.9, where 1 is the maximum). A digest of the protocol:
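HepG2 cells transiently transfected with multiplexed reporter units expressing chimeric RARg-GAL4 and GAL4-UAS-driven reporters; 24 h compound exposure. Reporter mRNA quantified by RT-PCR with fluorescent labelling and capillary electrophoresis; gain-of-signal fitted relative to DMSO baseline.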

The target of assay [17] is human RAR-related Orphan Receptor beta (RORb), RORB (gene 6096) (UniProt Q92753). Nature of the assay: ATG_RORb_TRANS: Attagene TRANS-FACTORIAL HepG2 Assay for human RAR-related Orphan Receptor beta (RORb) (AID 2283010; active means hit-call score of the fitted dose curve at least 0.9, where 1 is the maximum). Summed up:
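HepG2 cells were transiently transfected with multiplexed GAL4-UAS reporter units expressing chimeric nuclear receptor–GAL4 proteins, then dosed for 24 h. Reporter mRNA was quantified by RT-PCR with fluorescent labelling and capillary electrophoresis; gain of signal was fitted relative to DMSO.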

Assay [18] concerns the target Retinoic acid receptor RXR-alpha (Homo sapiens) (UniProt P19793). As to the kind of experiment: ATG_RXRa_TRANS: Attagene TRANS-FACTORIAL HepG2 Assay for human Retinoid X Receptor alpha (RXRa) (AID 2283012; active means hit-call score of the fitted dose curve at least 0.9, where 1 is the maximum). A digest of the protocol:
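HepG2 cells transiently transfected with multiplexed GAL4-UAS reporter units and chimeric NR-GAL4 fusions, dosed 24 h. Reporter mRNA measured by RT-PCR, FAM labelling, HpaI digestion and capillary electrophoresis; gain-of-signal fitted relative to DMSO baseline.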

Assay [19] deals with human Peroxisome Proliferator-activated Receptor alpha (PPARa), PPARA (gene 5465) (UniProt Q07869). Nature of the assay: ATG_PPARa_TRANS: Attagene TRANS-FACTORIAL HepG2 Assay for human Peroxisome Proliferator-activated Receptor alpha (PPARa) (AID 2283001; active means hit-call score of the fitted dose curve at least 0.9, where 1 is the maximum;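 on AC50: potency for gain of reporter signal over DMSO so agonist or activator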). A digest of the protocol: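 Reporter transcripts from GAL4-UAS units in transfected HepG2 were quantified 24 h after dosing. Detection used reverse transcription, PCR, fluorescent primer extension and capillary electrophoresis, with DMSO as baseline.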
Chain of human Peroxisome Proliferator-activated Receptor alpha (PPARa), PPARA (gene 5465) (Q07869 whole entry, looked up, the tested form may be a part): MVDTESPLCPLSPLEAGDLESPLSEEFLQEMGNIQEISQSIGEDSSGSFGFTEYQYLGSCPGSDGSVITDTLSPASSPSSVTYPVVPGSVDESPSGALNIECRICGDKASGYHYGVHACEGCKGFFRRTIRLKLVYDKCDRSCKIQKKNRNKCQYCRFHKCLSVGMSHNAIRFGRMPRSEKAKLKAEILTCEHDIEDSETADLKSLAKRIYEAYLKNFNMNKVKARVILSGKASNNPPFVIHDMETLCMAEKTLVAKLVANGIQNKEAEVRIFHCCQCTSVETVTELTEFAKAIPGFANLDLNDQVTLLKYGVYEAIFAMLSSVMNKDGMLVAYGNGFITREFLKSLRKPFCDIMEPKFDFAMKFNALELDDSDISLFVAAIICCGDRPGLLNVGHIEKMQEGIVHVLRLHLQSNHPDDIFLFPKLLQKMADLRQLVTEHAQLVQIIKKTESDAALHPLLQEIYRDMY

The target in assay [20] is human RAR-related Orphan Receptor gamma (RORg), RORC (gene 6097) (UniProt P51449). As to the kind of experiment: ATG_RORg_TRANS: Attagene TRANS-FACTORIAL HepG2 Assay for human RAR-related Orphan Receptor gamma (RORg) (AID 2283011; active means hit-call score of the fitted dose curve at least 0.9, where 1 is the maximum). Summed up:
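First, HepG2 liver cells were transfected with GAL4-UAS-driven reporter constructs and the RORg-Gal4 fusion. Next, they were treated with chemical for 24 h. Finally, reporter mRNA was quantified by RT-PCR and capillary electrophoresis, with upward activity fitted against DMSO.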

Each structure is given as a SMILES string. Several values for one entry are separate records, joined by “and”; a condition that tells them apart may be missing. Identical values can stand only once. Inconclusive results are not listed. Some structures have more than one record in an assay (separate samples or runs), and their calls can disagree. Activity calls are given as the source filed them. How the source made its calls, unless noted: active means hit-call score of the fitted dose curve at least 0.9, where 1 is the maximum; inactive means score below 0.9.

Chain of Nuclear receptor subfamily 1 group I member 2 (Homo sapiens) (O75469 whole entry, looked up, the tested form may be a part): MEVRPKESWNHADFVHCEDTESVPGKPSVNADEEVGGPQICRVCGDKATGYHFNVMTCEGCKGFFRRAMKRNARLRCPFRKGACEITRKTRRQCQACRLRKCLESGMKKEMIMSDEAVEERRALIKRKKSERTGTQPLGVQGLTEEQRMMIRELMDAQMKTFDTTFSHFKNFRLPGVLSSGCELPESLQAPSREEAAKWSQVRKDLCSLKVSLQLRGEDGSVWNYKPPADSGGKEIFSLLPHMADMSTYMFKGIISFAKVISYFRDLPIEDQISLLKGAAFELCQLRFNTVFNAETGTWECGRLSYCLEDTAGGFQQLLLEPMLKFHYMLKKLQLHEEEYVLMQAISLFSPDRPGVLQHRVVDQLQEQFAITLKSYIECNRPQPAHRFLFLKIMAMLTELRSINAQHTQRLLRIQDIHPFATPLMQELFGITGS
Chain of Retinoic acid receptor RXR-alpha (Homo sapiens) (P19793 whole entry, looked up, the tested form may be a part): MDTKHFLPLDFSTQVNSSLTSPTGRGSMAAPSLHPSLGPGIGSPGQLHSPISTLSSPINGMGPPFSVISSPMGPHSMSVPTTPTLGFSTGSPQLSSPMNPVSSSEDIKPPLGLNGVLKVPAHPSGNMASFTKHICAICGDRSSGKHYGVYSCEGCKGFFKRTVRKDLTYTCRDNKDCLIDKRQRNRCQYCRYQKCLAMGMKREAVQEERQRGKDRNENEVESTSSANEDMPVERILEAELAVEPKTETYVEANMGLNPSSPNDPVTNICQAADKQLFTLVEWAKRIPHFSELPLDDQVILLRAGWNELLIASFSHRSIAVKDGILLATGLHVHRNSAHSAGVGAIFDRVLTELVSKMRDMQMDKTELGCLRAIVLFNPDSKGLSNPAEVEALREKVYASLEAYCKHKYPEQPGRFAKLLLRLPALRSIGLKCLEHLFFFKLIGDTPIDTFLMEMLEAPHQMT
Chain of Cellular tumor antigen p53 (Homo sapiens) (P04637 whole entry, looked up): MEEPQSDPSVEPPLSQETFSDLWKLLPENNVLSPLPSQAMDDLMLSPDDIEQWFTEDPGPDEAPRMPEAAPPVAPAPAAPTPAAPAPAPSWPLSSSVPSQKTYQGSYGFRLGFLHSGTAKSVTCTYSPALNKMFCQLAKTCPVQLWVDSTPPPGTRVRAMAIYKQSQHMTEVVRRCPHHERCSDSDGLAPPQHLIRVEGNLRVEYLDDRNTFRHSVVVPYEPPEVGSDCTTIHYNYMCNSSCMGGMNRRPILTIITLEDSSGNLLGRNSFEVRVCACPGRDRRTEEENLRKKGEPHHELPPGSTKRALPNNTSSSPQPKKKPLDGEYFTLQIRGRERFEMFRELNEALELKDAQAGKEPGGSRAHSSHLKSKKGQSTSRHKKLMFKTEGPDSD
Chain of human Retinoic Acid Receptor gamma (RARg), RARG (gene 5916) (P13631 whole entry, looked up, the tested form may be a part): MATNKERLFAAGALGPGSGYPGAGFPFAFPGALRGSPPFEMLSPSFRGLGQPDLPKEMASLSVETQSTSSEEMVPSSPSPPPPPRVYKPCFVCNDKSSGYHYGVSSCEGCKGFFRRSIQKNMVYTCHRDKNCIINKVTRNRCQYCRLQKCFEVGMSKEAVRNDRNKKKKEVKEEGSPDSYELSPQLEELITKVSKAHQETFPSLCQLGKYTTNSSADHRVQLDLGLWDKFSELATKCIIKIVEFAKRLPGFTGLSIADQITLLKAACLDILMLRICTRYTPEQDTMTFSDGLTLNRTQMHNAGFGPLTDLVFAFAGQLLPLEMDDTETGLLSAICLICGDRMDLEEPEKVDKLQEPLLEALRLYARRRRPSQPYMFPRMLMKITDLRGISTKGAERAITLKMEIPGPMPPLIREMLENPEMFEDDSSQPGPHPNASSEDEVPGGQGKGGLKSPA
Chain of human RAR-related Orphan Receptor beta (RORb), RORB (gene 6096) (Q92753 whole entry, looked up, the tested form may be a part): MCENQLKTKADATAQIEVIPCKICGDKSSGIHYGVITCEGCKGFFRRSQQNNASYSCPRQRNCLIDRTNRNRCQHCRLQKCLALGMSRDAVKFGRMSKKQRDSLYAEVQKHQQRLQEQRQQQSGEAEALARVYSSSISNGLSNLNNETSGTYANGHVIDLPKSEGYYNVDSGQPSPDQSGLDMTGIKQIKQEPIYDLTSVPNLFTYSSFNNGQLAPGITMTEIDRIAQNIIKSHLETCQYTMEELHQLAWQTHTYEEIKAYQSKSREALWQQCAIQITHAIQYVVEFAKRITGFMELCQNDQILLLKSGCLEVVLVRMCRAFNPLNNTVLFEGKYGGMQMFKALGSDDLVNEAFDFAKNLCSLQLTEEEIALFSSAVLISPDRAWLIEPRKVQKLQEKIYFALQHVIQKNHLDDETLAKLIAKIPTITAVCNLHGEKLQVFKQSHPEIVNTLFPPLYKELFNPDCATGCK
Chain of Retinoic acid receptor alpha (Homo sapiens) (P10276 whole entry, looked up, the tested form may be a part): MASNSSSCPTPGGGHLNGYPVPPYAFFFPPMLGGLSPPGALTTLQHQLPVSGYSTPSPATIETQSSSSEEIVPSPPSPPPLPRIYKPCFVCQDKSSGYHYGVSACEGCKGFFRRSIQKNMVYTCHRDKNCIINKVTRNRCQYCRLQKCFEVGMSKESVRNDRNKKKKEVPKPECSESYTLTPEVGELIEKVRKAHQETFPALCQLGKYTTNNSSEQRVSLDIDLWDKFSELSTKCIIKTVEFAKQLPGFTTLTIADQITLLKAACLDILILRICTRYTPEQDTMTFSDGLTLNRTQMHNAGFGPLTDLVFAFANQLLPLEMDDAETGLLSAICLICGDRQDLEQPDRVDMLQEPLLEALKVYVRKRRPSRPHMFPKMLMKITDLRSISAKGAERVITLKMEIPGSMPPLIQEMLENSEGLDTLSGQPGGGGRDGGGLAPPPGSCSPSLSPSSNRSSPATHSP

What is called AC50 is the midpoint of the concentration-response curve, whichever way the signal moves. In the case of `O=C1C2(Cl)C3(Cl)C4(Cl)C(Cl)(Cl)C5(Cl)C3(Cl)C1(Cl)C5(Cl)C24Cl` (stereo not drawn), the molecule was classed as inactive in assay [1], in assay [2], in assay [3], in assay [4], in assay [5] and in assay [10]. Besides, the outcome in assay [12], in [14], in [15], in assay [16], in assay [17] and in [18] was inactive. Besides, the AC50 in assay [2] was 16.5 µM (active); in [3], 6.04 µM (active); in [4], 16.7 µM (active); in assay [6], 7.03 µM (active); in assay [7], 7.28 µM (active); in assay [8], 10.2 µM (active). Moreover, the AC50 in assay [9] was 10.4 µM (active); in [11], 10.8 µM (active); in [13], 4.9 µM (active); in [15] it was 2.11 µM (active) and 2.9 µM (active) and 6.2 µM (active).

`CCOP(=S)(OCC)Oc1nc(Cl)c(Cl)cc1Cl`: the molecule was called inactive in assay [1], in assay [2], in assay [5], in assay [6], in assay [10] and in assay [11]. In addition, the call in assay [17] and in assay [18] was inactive. Moreover, the AC50 in assay [3] is 33.4 µM (active); in assay [4], 117 µM (active); in assay [7], 33.5 µM (active); in assay [8] it was 25.8 µM (active); in assay [9], 27.9 µM (active); in assay [13] it was 20 µM (active). The AC50 in [14] is 46.8 µM (active); in [15] it was 5.64 µM (active).

For the molecule `COP(=S)(OC)Oc1cc(Cl)c(Cl)cc1Cl`, the outcome in assay [1], in assay [2], in assay [4], in assay [5], in assay [7] and in assay [8] was inactive. The outcome in assay [10], in assay [11], in assay [16] and in assay [18] was inactive. In addition, the AC50 in assay [3] is 34.1 µM (active); in assay [6], 2.21 µM (active); in [9], 20 µM (active); in assay [19], 100 µM (active); in assay [13], 20 µM (active); in [14] it was 54.8 µM (active).

On to `CC(C)(C)c1cc(O)ccc1O`, for which the call in assay [1], in assay [2], in assay [5], in [6], in [7] and in assay [19] was inactive. In addition, the outcome in assay [11] and in [20] was inactive. In addition, the AC50 in [3] is 9.05 µM (active); in assay [4] it was 129 µM (active); in assay [8], 28.1 µM (active); in assay [9] it was 27.4 µM (active); in assay [13], 9.85 µM (active); in assay [15], 3.34 µM (active).

(Values after PubChem BioAssay (EPA / NIEHS).)
